This is a sample that favours compounds with a hit; in the whole collection about 2.4% have one here.
M1 PAM parental: counter-screen for M1 PAMs: effect in parental CHO-K1 cells. ATP EC20, Fluo-8 calcium fluorescence; 0% at ATP EC20, 100% at ATP max. activation, % at 3 µM. 360,000 tested, 0.02% active. AID 602247;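 active = activation above the run cutoff, the mean activation of all test compounds plus 3 SD, cut at about 40% in these data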;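 also: peak over basal fluorescence ratio in a 140 s read after ATP addition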
M1 ag: activates human CHRM1 receptor | P11229 | CHO-K1 hM1, Fluo-8 calcium fluorescence, agonist mode; 0% DMSO, 100% acetylcholine EC100 | activation, % at 3 µM | 360,000 tested, 0.33% active | AID 588814;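 active = activation above the run's mean compound activation plus 3 SD, cut at about 16% in these data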;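 also: peak over basal fluorescence ratio within a 140 s kinetic read after compound addition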
Target sequence (P11229 whole entry, looked up): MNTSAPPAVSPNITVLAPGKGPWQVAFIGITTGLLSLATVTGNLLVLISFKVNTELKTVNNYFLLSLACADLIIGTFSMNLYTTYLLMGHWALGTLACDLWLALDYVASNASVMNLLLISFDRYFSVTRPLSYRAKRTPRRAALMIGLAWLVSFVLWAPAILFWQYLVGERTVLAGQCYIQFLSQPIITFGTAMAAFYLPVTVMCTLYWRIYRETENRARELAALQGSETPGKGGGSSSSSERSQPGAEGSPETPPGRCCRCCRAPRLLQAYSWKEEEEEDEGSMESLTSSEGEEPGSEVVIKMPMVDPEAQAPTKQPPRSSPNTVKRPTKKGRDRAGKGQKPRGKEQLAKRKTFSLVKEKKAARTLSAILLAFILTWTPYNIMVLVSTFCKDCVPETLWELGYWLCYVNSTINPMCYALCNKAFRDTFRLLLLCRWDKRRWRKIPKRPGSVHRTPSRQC
CHO-K1 Ca ag: counter-screen for M1 agonists: effect in parental CHO-K1 cells | 360,000 tested, 0.48% active | Fluo-8 calcium fluorescence; scaled to maximal ATP response, vehicle zero | activation, % at 3 µM; in the data active = activation above about 15%;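 also: untransfected CHO-K1 host cells lacking M1 receptor as counterscreen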
CHO-K1 Ca antag: counter-screen for M1 antagonists: effect in parental CHO-K1 cells; ATP-induced calcium, Fluo-8 fluorescence; inhibition, % at 3 µM; 360,000 tested, 0.6% active;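 active = inhibition above a per-plate cutoff, the plate's mean sample inhibition plus 3 SD, cut at about 24% in these data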;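 also: 0% = DMSO plus EC80 ATP and 100% = DMSO alone without ATP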
CHRM1 antagonist: blocks human M1 muscarinic receptor; P11229; AID 588852; inhibition, % at 3 µM; CHO-K1 hM1, Fluo-8 calcium fluorescence, ACh EC80 antagonist; 360,000 tested, 1.3% active;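 active = percent inhibition above its own plate's cutoff, namely the mean of that plate's compound wells plus 3 SD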;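 also: peak over basal fluorescence ratio during 140 s after agonist addition; 0% = ACh EC80 plus DMSO and 100% = DMSO alone without agonist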
CHRM1 PAM: potentiates human M1 receptor response to acetylcholine. P11229. CHO-K1 hM1, Fluo-8 calcium fluorescence, ACh EC20; 0% = ACh EC20, 100% = maximal ACh. activation, % at 3 µM. 360,000 tested, 0.088% active. AID 588819; in the data active = activation above about 19%, passing the limit was not always enough
An asterisk follows results filed as active.

SMILES	M1 PAM parental	M1 ag	CHO-K1 Ca ag	CHO-K1 Ca antag	CHRM1 antagonist	CHRM1 PAM
CCOCCCNC(=O)C1c2ccccc2Oc2ccccc21	20	-6	1	-13	-10	5
C=CC(O)(C#CCN(CC)CC)c1ccccc1 (stereo not drawn)	18	-4	0	-11	38*	-18
CSc1ccc(C(=O)N2CCc3ccc(NC(=O)c4ccccn4)cc3C2)cc1	-21	-4	6	7	9	-7
O=C(COC(=O)C1(c2ccc(F)cc2)CCCC1)NCc1ccco1	-10	-8	0	11	17	-11
COc1cccc(NC(=O)CCc2c(C)nc3nc(CNC(=O)c4cccc(F)c4)nn3c2C)c1	-2	-2	1	-7	-17	11
Cc1ccc(S(=O)(=O)NCCC(=O)Nc2cc(F)ccc2C)cc1C	-14	-2	1	6	21*	-10
Cc1ccc(NC(=O)NC2CC(=O)N(c3ccc4c(c3)OCCO4)C2)cc1F (stereo not drawn)	-20	-1	1	4	0	5
O=C(O)C1CC=CCC1C(=O)Nc1ccccc1 (stereo not drawn)	-6	-2	0	25*	-5	9
COc1ccc(C(C(=O)NCC2CCCO2)N(Cc2cccs2)C(=O)c2snc(C(N)=O)c2N)cc1 (stereo not drawn)	-16	-1	7	8	22*	-14
CC(C)(C)Cc1c(-c2ccc(Cl)cc2)nc2ccc(Cl)cn12	19	-9	1	-16	28*	-23
O=C(NC(Nc1nc2ccc([N+](=O)[O-])cc2s1)(C(F)(F)F)C(F)(F)F)c1cccnc1	13	5	9	24*	23	-5
O=C(CN1C(=O)COc2ccccc21)NCCN1CCC(Cc2ccccc2)CC1	13	-3	6	-5	30*	-20
COc1ccc(CCNC(=O)CCC(=O)c2cccs2)cc1OC	-26	-3	0	28*	11	-5
CCCCNC(=O)c1oc2ccc(S(=O)(=O)N3CCCC3)cc2c1C	-9	-1	5	-12	-3	-5
O=C(NC1CC1)c1cccc2c1C(=O)c1ccc(N3CCC(Cc4ccccc4)CC3)cc1S2(=O)=O	2	21*	7	2	26	-11
CCCCC1(C)NC(=O)N(CC(=O)Nc2ccc(Cl)cc2C)C1=O (stereo not drawn)	20	1	1	-12	-18	10
CCc1c(N)nc(N)nc1Nc1ccccc1C	2	-3	3	-15	-17	5
CN(C)CC#CCC(O)(c1ccccc1)c1ccccc1	17	-7	1	-2	87*	-24
Cc1cc(=O)[nH]c2c1cnn2C(C)c1ccccc1 (stereo not drawn)	3	-4	0	-14	-9	-1
CC1=C/C(=N\OC(=O)/C=C/c2ccccc2)C(C)=CC1=O	-4	1	0	28*	0	11
COc1ccc(C)cc1NC(=O)CN1CCCN(S(=O)(=O)c2ccc(Br)cc2)CC1	-10	-2	0	-13	7	-10
Cc1nn(CC(=O)NCc2cccnc2)c(C)c1[N+](=O)[O-]	-17	-2	0	11	-12	18
O=C1CCCC2=C1C(c1ccc(Cl)cc1)N1C(=O)CCSC1=N2 (stereo not drawn)	-4	-3	0	15	14	-1
O=C(CNCc1ccccn1)Nc1ccc([N+](=O)[O-])cc1C(=O)Nc1ccccc1F	-15	-3	8	-9	12	-9
N#Cc1ccc(OCC(O)CN2CCN(C(c3ccccc3)c3ccccc3)CC2)cc1 (stereo not drawn)	19	-12	2	-10	88*	-34
Cn1c(=O)c2c(SCC(=O)N3CCOCC3)nc(-c3ccccc3F)nc2n(C)c1=O	2	-3	1	2	-5	5
Cc1cc(-c2ccc(C)c(S(=O)(=O)NCC3CCN(Cc4ccccc4F)CC3)c2)on1	11	-5	1	-5	55*	-23
COc1cc(/C=C/C(=O)c2ccc3c(c2)OCO3)cc(Cl)c1O	-5	47*	23*	17	35*	-19
COC(=O)c1nc2n(n1)C(c1ccc(OC)c(OC)c1)C(C(=O)OC1CCCCC1)=C(C)N2 (stereo not drawn)	-8	-1	0	28*	14	-3

Screening data (PubChem)
